In PubChem BioAssay AID1259418 (Broad Institute, 2018):
Among all 3,400 compounds or so, about 840 (25%) were called active. Another 11% or so got no clear call; they are omitted. Not all results are given here. Potency and affinity values are given separately. Values without a mark were called inactive.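 How the source made its calls: active means fitted half-maximal concentration of signal decrease at or below twice the sample's top tested concentration; inconclusive means flat curve between -70 and -30 percent, or poor fit; inactive means flat within 30 percent, signal rise, or potency above limit.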

Assay: inhibitors of Toxoplasma growth in IFN-γ-primed HeLa – cell-based, ME49Luc, luciferase, 72 h, dose response (AID 1259418)
Details: T. gondii ME49Luc in IFN-y HeLa, hits give low values, -100% = high-dose IFN-γ control wells; at 19.5 µM unless noted
`Cc1ccc(C)c(-c2coc(-c3ccc(NC(=O)Nc4cc(F)ccc4F)cc3)n2)c1` showed a max activity of 18.4% [at 0.16 µM]. `CCOc1cc(C(=O)Nc2ccc3c(c2)CCC(=O)N3)cc(OCC)c1OCC` gave a max activity of 7.32%. Compound `Cc1ccc(-c2coc(-c3ccc(NC(=O)CC(C)C)cc3)n2)cc1` has a max activity of 33%. Work on `Clc1ccc(-c2nc(NCc3cccnc3)c3ccccc3n2)cc1` yielded a max activity of -32.4% [at 0.35 µM]. Compound `COc1ccc(-c2nc3c(s2)CN(S(=O)(=O)c2cccs2)CC3)cc1` has a max activity of 12.1% [at 0.16 µM]. For `O=S(=O)(c1cccs1)N1CCCCN2[C@H](C1)[C@@H](c1ccc(/C=C/c3ccccc3)cc1)[C@@H]2CO`, the max activity was 11.8% [at 10 µM]. Work on `COCCCN1CCc2nc(SCc3nc(-c4cccc(Cl)c4)oc3C)[nH]c(=O)c2C1` yielded a max activity of 33.5% [at 0.35 µM]. Compound `O=C(NCC1CC1)C1CN(C(=O)c2ccoc2)CC12CCOCC2` (configuration not stated) has a max activity of 17.9% [at 10 µM]. In the case of `Cc1ccc(-n2ncc3c(NC4CCCCCCCCCCC4)ncnc32)c(C)c1`, the max activity is reported as 53.2% [at 10 µM]. Compound `Oc1[nH]c2ccccc2c1N=Nc1nc(Nc2ccccc2)nc(N2CCOCC2)n1` has a max activity of 12.6% [at 10 µM]. Work on `CCN(CC)Cc1cn2c(n1)CN(C(=O)c1cnc(C)cn1)CC2` yielded a max activity of -25.1% [at 10 µM]. `CCc1nc(OCC(=O)Nc2cccc(C)c2C)c2ccccc2n1` showed a max activity of 34.5%. Work on `COc1ccccc1CNC(=O)CCC1N=C2c3ccccc3N=C(SCc3cc(=O)n4ccccc4n3)N2C1=O` (configuration not stated) yielded a max activity of -7.46% [at 0.16 µM]. `CN1CCCN(C(=O)c2cc3c(c4ccccc4n3CC3CC3)n2S(C)(=O)=O)CC1` gave a max activity of 11.9% [at 5 µM]. Work on `CC(C)c1cc(C2CCCN2C(=O)c2cc(C(F)(F)F)nn2C)on1` (configuration not stated) yielded a max activity of 9.25% [at 0.35 µM]. Work on `COc1ccc(NC(=O)CN2CCC3(CC2)N=C(c2ccc(F)cc2)C(=O)N3)cc1` yielded a max activity of -27.9% [at 1.35 µM]. With `O=C(NCCc1csc(-c2ccccc2)n1)[C@H]1CCCN1C(=O)c1ccc(F)cc1` the max activity was -10.4% [at 0.16 µM]. In the case of `Cc1nc(CCNC(=O)[C@H]2CCCN2C(=O)c2ccc(F)cc2)cs1`, the max activity is reported as -9.63% [at 0.16 µM]. With `Cc1nc(CCNC(=O)[C@H]2CCCN2C(=O)c2cccc(Br)c2)cs1` the max activity was 23.4% [at 0.16 µM]. `O=C(NCCc1csc(-c2ccccc2)n1)[C@H]1CCCN1C(=O)c1ccc(Br)cc1` gave a max activity of -11% [at 0.16 µM]. `NC(=O)C1(N2CCCCC2)CCN(c2ccc(NC(=O)c3ccc(Cl)cc3)cc2C(=O)O)CC1` showed a max activity of 20.8%. `CCN1C(=O)CCCC12CCCN(C(=O)c1ccc3ncccc3c1)C2` (configuration not stated) showed a max activity of -6.92% [at 5 µM]. In the case of `Cc1ccccc1C(=O)N1CCC(N2CCOCC2)CC1C(=O)O` (configuration not stated), the max activity is reported as 15.5%. `Cc1ccc(C)c(-c2coc(-c3ccc(NC(=O)COc4ccccc4C)cc3)n2)c1` showed a max activity of -11.5%. With `N#C[C@@H]1[C@@H](c2ccc(C#Cc3cccnc3)cc2)[C@@H](CO)N1C(=O)NC1CCCCC1` the max activity was -10.3% [at 10 µM]. Compound `COCC(=O)N1[C@H](C#N)[C@H](c2ccc(C#Cc3ccccc3F)cc2)[C@H]1CO` has a max activity of -13.1% [at 10 µM]. In the case of `Cc1cc(C)n(C)c(=O)c1C(=O)N1CCOC(C(F)(F)F)C1` (configuration not stated), the max activity is reported as 34.4%. Work on `Cc1ccc(-c2coc(-c3ccc(NC(=O)CC(C)C)cc3)n2)c(C)c1` yielded a max activity of 14.2% [at 10 µM]. In the case of `CCN(C)C(=O)c1cnc(-c2noc3cc(N4CCCCC4)ccc23)s1`, the max activity is reported as 35.7% [at 10 µM]. `COc1ccc(NC(=O)Nc2ccc(-c3nc(-c4cccc(Br)c4)co3)cc2)cc1OC` gave a max activity of 8.18% [at 0.35 µM]. Compound `O=C(Nc1ccc(-c2nc(-c3ccccc3)co2)cc1)Nc1ccc(F)cc1F` has a max activity of 65.6%. With `CCOC(=O)CSC1=Nc2ccccc2C2=NC(CCC(=O)NCc3ccc(F)cc3)C(=O)N12` (configuration not stated) the max activity was 24.5% [at 2.6 µM]. In the case of `CCOC(=O)CSC1=Nc2ccccc2C2=NC(CCC(=O)NCc3ccccc3)C(=O)N12` (configuration not stated), the max activity is reported as 43.1%. Compound `N#CCSC1=Nc2ccccc2C2=NC(CCC(=O)NCc3ccc(F)cc3)C(=O)N12` (configuration not stated) has a max activity of 22.5% [at 0.35 µM]. Work on `COc1ccccc1CNC(=O)CCC1N=C2c3ccccc3N=C(SCc3ccc(F)cc3)N2C1=O` (configuration not stated) yielded a max activity of 14.5% [at 0.16 µM]. In the case of `O=C(CC1N=C2c3ccccc3N=C(SCc3cccc(F)c3)N2C1=O)NCc1ccccc1` (configuration not stated), the max activity is reported as -15% [at 1.35 µM]. `O=C(CCC1N=C2c3ccccc3N=C(SCc3cccc(F)c3)N2C1=O)NC1CCCCC1` (configuration not stated) gave a max activity of -18.1% [at 2.6 µM]. `Cc1ccc(CSC2=Nc3ccccc3C3=NC(CCC(=O)NC4CCCCC4)C(=O)N23)cc1` (configuration not stated) showed a max activity of -23.8%. In the case of `O=C(CCC1N=C2c3ccccc3N=C(SCc3cccc(F)c3)N2C1=O)NCc1ccco1` (configuration not stated), the max activity is reported as 10.2%. Compound `C/C=C/c1ccc(C2[C@H]3CNC[C@@H]2N3S(=O)(=O)c2cccc(F)c2)cc1` (some centres not stated) has a max activity of 51.2%. Work on `O=C(CC1N=C2c3ccccc3N=C(SCc3cc(=O)n4cc(Cl)ccc4n3)N2C1=O)NCc1ccccc1` (configuration not stated) yielded a max activity of 8.94%. For `Cc1ccc(-c2coc(-c3ccc(NC(=O)c4ccco4)cc3)n2)c(C)c1`, the max activity was 11.6%. Compound `CCOc1ccc(-c2nc(CSc3nc4c(c(=O)[nH]3)CN(C(C)C)CC4)c(C)o2)cc1OC` has a max activity of 21% [at 2.6 µM]. `O=C(CCC1N=C2c3ccccc3N=C(SCc3ccccc3F)N2C1=O)NCCc1ccccc1` (configuration not stated) showed a max activity of 25.3% [at 0.16 µM]. `O=C(CCC1N=C2c3ccccc3N=C(SCc3ccccc3F)N2C1=O)NCc1ccc(F)cc1` (configuration not stated) gave a max activity of 12.5% [at 1.35 µM]. With `COc1ccc(CNC(=O)CCC2N=C3c4ccccc4N=C(SCc4ccc(Cl)cc4)N3C2=O)cc1` (configuration not stated) the max activity was -5.19% [at 0.68 µM]. With `COc1ccc(CNC(=O)CCC2N=C3c4ccccc4N=C(SCc4ccccc4F)N3C2=O)cc1` (configuration not stated) the max activity was -23.7% [at 0.35 µM]. Work on `CCc1c(C)sc2c1CCN(Cc1nc(-c3ccccc3Cl)oc1C)C2c1ccccc1` (configuration not stated) yielded a max activity of 11.5% [at 10 µM]. `CCc1ccc2c(c1)cc(S(=O)(=O)c1ccccc1)c(=O)n2CC(=O)NC(C)CC` (configuration not stated) gave a max activity of -8.4%. With `Cc1ccc(-c2nc(Cn3nnc(-c4nc(-c5ccncc5)no4)c3C)c(C)o2)cc1` the max activity was 8.58% [at 10 µM]. With `CCc1c(C)sc2c1CCN(Cc1nc(-c3ccccc3C)oc1C)C2c1ccccc1` (configuration not stated) the max activity was 25.6% [at 5 µM]. Compound `CCc1c(C)sc2c1CCN(Cc1nc(-c3ccc(OC)cc3OC)oc1C)C2c1ccccc1` (configuration not stated) has a max activity of 15.7%. Work on `CCC(=O)N1CC(=O)N2[C@@H](CO)[C@H](c3ccc(C#CCC(C)C)cc3)[C@@H]2C1` yielded a max activity of 20.4% [at 10 µM]. `CCC(=O)N1CC(=O)N2[C@@H](CO)[C@@H](c3ccc(C#CCC(C)C)cc3)[C@@H]2C1` showed a max activity of 22.8% [at 10 µM]. For `CC(C)CC#Cc1ccc([C@H]2[C@@H](CO)N3C(=O)CN(C(=O)c4cccc(F)c4)C[C@@H]23)cc1`, the max activity was 19.1% [at 10 µM]. `CCC(=O)N1CC(=O)N2[C@H](CO)[C@H](c3ccc(C#CCC(C)C)cc3)[C@H]2C1` showed a max activity of 9.28% [at 10 µM]. With `O=C(c1cccc(F)c1)N1CC(=O)N2[C@@H](CO)[C@H](c3ccc(/C=C/c4ccccc4)cc3)[C@@H]2C1` the max activity was 14.7% [at 5 µM]. `CCc1ccc(CNc2nc(-c3ccc(OC)cc3)nc3ccccc23)cc1` showed a max activity of -7.47% [at 0.16 µM]. In the case of `COc1ccccc1NC(=O)N1CCN(Cc2nc(-c3cccc(Cl)c3)oc2C)CC1`, the max activity is reported as 15.9% [at 1.35 µM]. Compound `COc1ccc(NC(=O)Nc2ccc(-c3nc(-c4ccccc4)co3)cc2)cc1OC` has a max activity of 91.2%. For `O=C(Cc1cccc(F)c1)N1CCC2(CC1)Nc1ccccc1-n1cccc12`, the max activity was 9.66% [at 10 µM]. With `COc1cc(NC(=O)Nc2ccc(-c3nc(-c4ccccc4)co3)cc2)cc(OC)c1OC` the max activity was 43.1%. For `CCc1ccc2c(c1)cc(S(=O)(=O)c1ccccc1)c(=O)n2CC(=O)N1CCCCC1`, the max activity was 9.02% [at 0.16 µM]. With `CC(c1cc2ccccc2s1)N(O)C(N)=O` (configuration not stated) the max activity was 22.5%. Compound `Cc1ccc2c(c1)cc(S(=O)(=O)c1ccccc1)c(=O)n2CC(=O)NCc1ccc(F)cc1` has a max activity of 3.98% [at 10 µM]. `COc1ccc(-c2nc(Cn3nnc(-c4nc(-c5ccc(Cl)c(F)c5)no4)c3C)c(C)o2)cc1` showed a max activity of -11.8% [at 10 µM]. `CCN1C(=O)CCc2cc(NC(=O)Cc3cccs3)ccc21` gave a max activity of -9.98% [at 0.35 µM]. In the case of `Cc1ccc(-c2coc(-c3ccc(NC(=O)Nc4ccc(C)c(C)c4)cc3)n2)cc1`, the max activity is reported as 12% [at 2.6 µM]. Compound `N#Cc1cccc(C(=O)N2CCC3C2CC(=O)N3Cc2ccncc2)c1` (configuration not stated) has a max activity of 25.6%. Compound `CCN1C(=O)CCc2cc(NC(=O)c3cccc(C#N)c3)ccc21` has a max activity of -7.75% [at 0.16 µM]. With `Cc1oc(-c2ccccc2)nc1Cn1nnc(-c2nc(-c3cccc(F)c3)no2)c1C` the max activity was 9.95%. In the case of `COc1ccc2c(c1)NC1(CCN(C(=O)Cc3ccccc3)CC1)c1cccn1-2`, the max activity is reported as 5.44% [at 0.35 µM].
